# Data as given in PubChem BioAssay (NCATS).
# Inconclusive results are not listed. Where a call stands in place of a potency, no number is given. Activity calls are given as the source filed them. Unless noted, calls come from the whole dose curve; as a rule, active = well fitted curve in the direction sought with a large enough effect; inconclusive = small, poorly fitted or top-dose-only effect, or another doubt; inactive = no such curve, though single readings can be large; an effect the other way counts as inactive or inconclusive.
# Legend:
# [1] = Cell Viability qHTS for small molecule stabilizers of the endoplasmic reticulum resident proteome (AID 1508629); conditions: cell viability counter-screen, 100 nM thapsigargin for final 4 h;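 note: human SH-SY5Y neuroblastoma cells carrying the GLuc-SERCaMP reporter; compound exposure about 46 h in total before the viability read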
# [2] = Primary qHTS for small molecule stabilizers of the endoplasmic reticulum resident proteome: Secreted ER Calcium Modulated Protein (SERCaMP) assay (AID 1508630); conditions: SH-SY5Y GLuc-SERCaMP (Gaussia luciferase released on ER calcium loss) secretion, thapsigargin, luminescence; series mostly up to 38.4 µM; note: potency is the fitted concentration of half-maximal effect
# In short: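 GLuc-SERCaMP-expressing SH-SY5Y cells, pretreated 16 h with compound, are challenged with thapsigargin to empty ER calcium stores; after 4 h, coelenterazine is added directly to the medium and luminescence is imaged.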
# [3] = biological target: Calcium and integrin-binding protein 1 (Homo sapiens) (UniProt Q99828); experiment: Primary qHTS for Identification of Calcium Integrin Binding Protein 1 (CIB1) Competitor (AID 1508620); conditions: CIB1-GST / FITC-alphaIIb peptide fluorescence polarization; series mostly up to 57.7 µM;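 note: GST tagged CIB1 binding a fluorescein labelled alphaIIb integrin peptide tracer; top concentration of the series differs between compounds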
# In short: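 Fluorescence polarization competition: CIB1-GST (1 uM final) preincubated with compound 15 min at room temperature, then FITC-labeled alphaIIb peptide (100 nM final) added for another 15 min. Polarization read at Ex 480/Em 540.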
# [4] = A High-Content qHTS Against Drug Library for the Identification of Small Molecules that Inhibit DYT1 Early Onset Primary Dystonia-Associated Cell Pathology (AID 1645839; calls by dose curve); conditions: HEK293 Flp-In EGFP-delE TorsinA, punctate imaging, 48 h; series mostly up to 46.1 µM
# In short: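 Readout: %pathology, the punctate EGFP-TorsinA distribution from imaging, as the primary channel and cell count as the toxicity counterscreen. HEK293 Flp-In cells expressing delE TorsinA were induced with tetracycline and treated with compound for 48 h.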
# [5] = biological target: Cytochrome P450 2D6 (Homo sapiens) (UniProt P10635); experiment: Cytochrome P450 family 2 subfamily D member 6 (CYP2D6) small molecule antagonists: luciferase biochemical (cell-free) qHTS assay (AID 1645840; active = well fitted curve in the direction sought with a large enough effect in the repeat runs; an effect the other way counts as inactive or inconclusive; note: nearly all actives have a fitted effect of over 55% in size; note: potency is the fitted concentration of half-maximal effect); conditions: P450-Glo CYP2D6 enzyme, luciferin luminescence, 1 h; series mostly up to 57.4 µM
# In short: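 P450-Glo luminescent screen: recombinant CYP2D6 enzyme–proluciferin substrate mix preincubated with compound 10 min at room temperature, then NADPH regeneration added for 1 h at room temperature. Detection reagent added for 20 min; luciferin light read as relative luminescence units.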
# [6] = Counterscreen qHTS for small molecule stabilizers of the endoplasmic reticulum resident proteome: GLuc-NoTag assay (AID 1508627); conditions: Gaussia luciferase NoTag secretion counterscreen, luminescence, thapsigargin 100 nM for final 4 h; series mostly up to 76.4 µM;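 note: SH-SY5Y cells given compound then 100 nM thapsigargin to empty ER calcium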
# In short: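 SH-SY5Y cells stably expressing constitutively secreted GLuc (no SERCaMP tag) were pre-incubated 5 h, treated with compound for 19 h, then 100 nM thapsigargin for 4 h at 37C; medium GLuc read by coelenterazine luminescence.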
# [7] = Confirmatory qHTS for small molecule stabilizers of the endoplasmic reticulum resident proteome: Secreted ER Calcium Modulated Protein (SERCaMP) assay (AID 1508628); conditions: SERCaMP secreted luciferase ER calcium/proteostasis reporter; series mostly up to 76.3 µM;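 note: SH-SY5Y cells given compound 16 h then thapsigargin 100 nM for 4 h; nearly all actives have a fitted effect of over 40% in size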
# In short: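 We seeded SH-SY5Y-GLuc-SERCaMP cells, added compounds (three concentrations in the primary run, eleven up to 76.6 uM in confirmation), incubated 16 h, depleted ER calcium with thapsigargin, and read luciferase 4 h later.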
# [8] = biological target: Cytochrome P450 3A4 (Homo sapiens) (UniProt P08684); experiment: Cytochrome P450 family 3 subfamily A member 4 (CYP3A4) small molecule antagonists: luciferase qHTS assay (AID 1645841; active = well fitted curve in the direction sought with a large enough effect in the repeat runs; an effect the other way counts as inactive or inconclusive; note: nearly all actives have a fitted effect of over 45% in size; note: potency is the fitted concentration of half-maximal effect); conditions: P450-Glo CYP3A4 enzyme assay, luciferin luminescence; series mostly up to 57.4 µM
# In short: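 P450-Glo CYP3A4 enzyme with proluciferin substrate was preincubated with DMSO-dissolved compounds for 10 min at room temperature. NADPH regeneration solution started a 1 h reaction. Detection reagent stopped it, and luminescence was read after 20 min.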
# Cytochrome P450 2D6 (Homo sapiens), sequence (P10635 whole entry, looked up): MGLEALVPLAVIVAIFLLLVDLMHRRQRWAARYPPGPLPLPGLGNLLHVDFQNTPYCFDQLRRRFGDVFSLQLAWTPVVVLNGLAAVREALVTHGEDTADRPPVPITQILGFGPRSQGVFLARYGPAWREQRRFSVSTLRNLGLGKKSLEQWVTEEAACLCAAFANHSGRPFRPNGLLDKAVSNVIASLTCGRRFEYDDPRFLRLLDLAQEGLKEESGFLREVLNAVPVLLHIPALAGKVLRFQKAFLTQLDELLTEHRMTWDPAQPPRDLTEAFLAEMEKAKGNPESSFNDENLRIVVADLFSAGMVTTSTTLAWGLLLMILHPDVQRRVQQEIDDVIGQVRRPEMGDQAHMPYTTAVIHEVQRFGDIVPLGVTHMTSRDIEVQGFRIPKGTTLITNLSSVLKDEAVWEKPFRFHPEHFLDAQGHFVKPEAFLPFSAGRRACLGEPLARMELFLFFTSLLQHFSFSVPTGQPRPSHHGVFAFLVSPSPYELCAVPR
# Calcium and integrin-binding protein 1 (Homo sapiens), sequence (Q99828 whole entry, looked up): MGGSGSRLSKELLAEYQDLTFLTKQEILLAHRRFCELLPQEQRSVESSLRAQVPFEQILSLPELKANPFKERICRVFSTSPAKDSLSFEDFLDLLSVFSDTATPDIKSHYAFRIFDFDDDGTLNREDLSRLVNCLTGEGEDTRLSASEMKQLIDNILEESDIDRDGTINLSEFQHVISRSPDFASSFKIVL
# Cytochrome P450 3A4 (Homo sapiens), sequence (P08684 whole entry, looked up): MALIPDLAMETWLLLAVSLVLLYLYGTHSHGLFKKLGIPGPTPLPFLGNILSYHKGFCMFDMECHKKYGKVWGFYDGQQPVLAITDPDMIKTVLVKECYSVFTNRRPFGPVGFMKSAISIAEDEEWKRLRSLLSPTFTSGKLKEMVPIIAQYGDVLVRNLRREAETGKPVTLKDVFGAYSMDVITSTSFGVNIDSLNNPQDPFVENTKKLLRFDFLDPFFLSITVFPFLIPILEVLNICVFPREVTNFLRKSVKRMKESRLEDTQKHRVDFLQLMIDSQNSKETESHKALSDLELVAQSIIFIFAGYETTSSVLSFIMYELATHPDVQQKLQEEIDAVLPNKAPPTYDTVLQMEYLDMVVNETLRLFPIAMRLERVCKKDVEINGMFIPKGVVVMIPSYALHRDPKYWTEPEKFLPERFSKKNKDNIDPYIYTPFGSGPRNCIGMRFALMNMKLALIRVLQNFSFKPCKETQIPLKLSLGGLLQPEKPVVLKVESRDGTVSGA
compound,measurement,setting,value
COc1ccc(-c2ccc3c(N4CCOCC4)nc(N4C[C@@H](C)O[C@@H](C)C4)nc3n2)cc1CO,max response,[1],-27.3% (inactive)
same,Potency,[2],14.9 µM (active)
CCc1ccc(CCOc2ccc(CC3SC(=O)NC3=O)cc2)nc1 (stereo not given),outcome,[3],inactive
same,Potency,[2],inactive
same,Potency,[4],inactive
same,Potency,[5],inactive
O=C1[C@H](Cc2ccc(O)cc2)N2C(=O)CCN(C(=O)NCc3ccccc3)[C@H]2CN1Cc1cccc2ccccc12,Potency,[2],inactive
CC[C@@H](C)[C@H](NC(=O)[C@H](CC1CCCCC1)NC(=O)c1ccno1)C(=O)N1CCC2(CCc3ccccc32)CC1,outcome,[3],inactive
same,Potency,[2],inactive
same,Potency,[5],inactive
OCCn1cc(-c2cnc3nnn(Cc4ccc5ncccc5c4)c3n2)cn1,outcome,[3],inactive
same,Potency,[2],inactive
same,Potency,[5],inactive
Clc1ccc(Nc2nnc(Cc3ccncc3)c3ccccc23)cc1,outcome,[3],inactive
same,Potency,[2],inactive
same,Potency,[5],0.0174 µM (active)
CC(C)OC(=O)C1=CN(C(=O)c2ccc(F)c(F)c2)CC(C)(C)c2c1[nH]c1ccccc21,outcome,[3],inactive
same,Potency,[2],inactive
same,Potency,[5],inactive
CCN(CC)CCCC(C)Nc1ccnc2cc(Cl)ccc12 (stereo not given),Potency,[6],inactive
same,Potency,[7],inactive
same,max response,[1],-9.95% (inactive)
same,Potency,[4],inactive
CNCc1ccc(-c2[nH]c3cc(F)cc4c3c2CCNC4=O)cc1,outcome,[3],inactive
same,Potency,[2],inactive
same,Potency,[8],inactive
COc1nc(-c2ccc3c(c2)OCO3)n(-c2ccc(NC(=O)CSc3ccccc3)cc2)n1,outcome,[3],inactive
same,Potency,[2],inactive
COc1ccc([C@@H]2CC(=O)c3c(O)cc(O[C@@H]4O[C@H](CO[C@@H]5O[C@@H](C)[C@H](O)[C@@H](O)[C@@H]5O)[C@@H](O)[C@H](O)[C@@H]4O)cc3O2)cc1O,outcome,[3],inactive
same,Potency,[2],inactive
same,Potency,[5],inactive
COc1cc(Oc2ccnc3cc(OC)c(OC)cc23)ccc1NC(=O)NC(C)c1nccs1 (stereo not given),outcome,[3],inactive
same,Potency,[2],inactive
same,Potency,[5],inactive
CC(c1cc2ccccc2s1)N(O)C(N)=O (stereo not given),outcome,[3],inactive
same,Potency,[2],inactive
same,Potency,[4],inactive
same,Potency,[5],inactive
same,Potency,[8],13.8 µM (active)
N#Cc1ccc(C(c2ccc(C#N)cc2)n2cncn2)cc1,outcome,[3],inactive
same,Potency,[2],inactive
same,Potency,[5],inactive
COc1ccc(-c2c(-c3ccc(O)cc3O)n[nH]c2C)cc1,outcome,[3],inactive
same,Potency,[2],inactive
same,Potency,[5],4.47 µM (active)
CNC(=O)c1ccccc1Sc1ccc2c(/C=C/c3ccccn3)n[nH]c2c1,outcome,[3],inactive
same,Potency,[2],inactive
same,Potency,[4],inactive
COc1cccc2cc(-c3nc(C4CCC(C(=O)O)CC4)n4ncnc(N)c34)[nH]c12 (stereo not given),outcome,[3],inactive
same,Potency,[5],inactive
CCOC(=O)N[C@@H]1CC[C@@H]2[C@@H](C1)C[C@H]1C(=O)O[C@H](C)[C@H]1[C@@H]2C=Cc1ccc(-c2cccc(F)c2)cn1,outcome,[3],inactive
same,Potency,[2],inactive
CN(C)C(=O)c1ccc(S(=O)(=O)c2ccc(NC(=O)[C@@](C)(O)C(F)(F)F)c(Cl)c2)cc1,outcome,[3],inactive
same,Potency,[2],inactive
same,Potency,[5],inactive
O=c1[nH]c(-c2ccc(C(F)(F)F)cc2)nc2c1CSCC2,outcome,[3],inactive
same,Potency,[2],inactive
same,Potency,[5],inactive
COc1ccc2c3n(c(=NC(=O)c4cccnc4)nc2c1OC)CCN3,outcome,[3],inactive
same,Potency,[2],inactive
CN1CCN(CCCN2c3ccccc3Sc3ccc(C(F)(F)F)cc32)CC1,Potency,[2],inactive
CC(C)(N)C(=O)N[C@H](COCc1ccccc1)C(=O)N1CCC2(CC1)CN(S(C)(=O)=O)c1ccccc12,outcome,[3],inactive
same,Potency,[2],inactive
C#Cc1cccc(Nc2ncnc3cc(OCCOC)c(OCCOC)cc23)c1,outcome,[3],inactive
same,Potency,[2],inactive
same,Potency,[4],inactive
same,Potency,[5],inactive
COCCNCCCn1c(C(=O)CF)c(-c2ccc(C)cc2)c2c(N)ncnc21,outcome,[3],inactive
same,Potency,[2],inactive
S=C(NCc1ccc2c(c1)OCO2)N1CCN(c2ncnc3c2oc2ccccc23)CC1,outcome,[3],inactive
same,Potency,[2],inactive
same,Potency,[5],4.77 µM (active)
OC[C@H](Cc1ccccc1)Nc1nc(Oc2ccc3c(c2)CCC3)nc2c1ncn2Cc1ccc(-c2ccccc2)cc1,outcome,[3],inactive
same,Potency,[2],inactive
same,Potency,[5],inactive
Cc1ccc(N(CC2=NCCN2)c2cccc(O)c2)cc1,Potency,[6],inactive
same,Potency,[2],inactive
same,Potency,[4],inactive
same,Potency,[5],0.309 µM (active)
CCCc1nc2c(C)cc(-c3nc4ccccc4n3C)cc2n1Cc1ccc(-c2ccccc2C(=O)O)cc1,outcome,[3],inactive
same,Potency,[2],inactive
CN(C(=O)c1ccc(F)cc1C(F)(F)F)C1CCN(c2nnc(-c3ccnn3C)c3ccccc23)CC1,outcome,[3],inactive
same,Potency,[2],inactive
same,Potency,[5],inactive
COc1ccc(COc2cc3oc(=O)c4cc(C(C)O)ccc4c3cc2OC)cc1 (stereo not given),outcome,[3],inactive
same,Potency,[2],inactive
O=S(=O)(N=Cc1c(O)ccc2ccccc12)c1cccs1,outcome,[3],inactive
same,Potency,[2],inactive
N=c1nc(N2CCCCC2)cc(N)n1O,Potency,[8],inactive
CCN(CCCO)CCCOc1ccc2c(Nc3cc(CC(=O)Nc4cccc(F)c4)[nH]n3)ncnc2c1,Potency,[8],inactive
